This passage reports growth results from PubChem BioAssay (NCI).

SMILES strings stand for the structures. Compounds without any hit were thinned out: in the full panel of roughly 83,000, 20% have a hit.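 Single-concentration screen, 48 h exposure, 96-well plates. Endpoint: percent growth. Below 10 = active.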 A number with no mark means an inactive call. The source made the active and inactive calls.

The assay deals with CCRF-CEM leukemia. In words: NCI-60 one-dose screen, 48 h (100 = growth as untreated, 0 = no growth, -100 = all killed). Conditions: 10 µM. The procedure:
Growth inhibition of the CCRF-CEM human tumor cell line is measured as a screen for anti-cancer activity. Cells are grown in 96 well plates and exposed to the test compound for 48 hours. Compounds are tested at a single concentration, which is 10^-5 M for most compounds. The reported endpoint is percent growth (GI% or GIPRCNT), where numbers from 0 - 100% represent growth inhibition, and numbers from -100% - 0 represent cell death. For example, a value of 40 represents 60% growth inhibition. A value of 0 means no net growth occurred over the course of the experiment. A value of -40 indicates 40% of cells at the beginning of the experiment died by the end of the experiment. A value of -100 means all cells are dead at the end of the experiment.
NCI-60 Human Tumor Cell Lines Screen was performed using the standard one-dose NCI protocol, which is described in more detail at https://dtp.cancer.gov/discovery_development/nci-60/default.htm.
Compounds with GIPRCNT values below 10 were considered active. Activity score was based on GIPRCNT using the following formula: […]
Score is 0 for GIPRCNT values of 100 or above, 50 for GIPRCNT values of 0, and 100 for GIPRCNT values of -100.
With `O=C(c1ccccc1)N(C(=O)c1ccccc1)N1CCCC1`, the growth was 94.8%. As to `COc1ccccc1N1CCCSC1=Nc1ccccc1`, the growth is 67.6%. With `COc1cc(C)ccc1Oc1nc(Nc2ccc(N3CCOCC3)cc2)ncc1NC(=O)Nc1cc(C(F)(F)F)cc(C(F)(F)F)c1`, the growth was 41.9%. In the case of `OCCn1cccn1`, the growth is 99.7%. To `O=C(Nc1ccc2c(O)cc(S(=O)(=O)O)cc2c1)c1ccc([N+](=O)[O-])cc1` belongs 88.5%; to `COC(=O)C1OC1c1cc([N+](=O)[O-])ccc1OC` (stereo not given), 96%. On to `COc1ccc(-c2nn(-c3cccc(Cl)c3)cc2-c2c(C#N)c(=O)n3[nH]c(-c4ccc(C)cc4)nc3c2C#N)cc1`, for which the growth is 31.4%.

Turning to `O=C1CCn2c1c(O)c1ccccc1c2=O`, the growth is 99.6%.

`O=C(Nc1ccc(F)cc1)c1cc2ccccc2cc1O`: the growth was 71.6%. To `CN(C)c1nc(N)c2nccnc2n1` belongs 114%; to `CN(C)CCN(Cc1ccccc1)c1ccc2ccccc2n1`, 88.6%; to `O=C(CCl)Nc1ccc(Cc2ccc(NC(=O)CCl)cc2)cc1`, 0.0611% (active).

As to `CCCCCCCCCCCC[n+]1c(C)cc(N)c2ccccc21`, the growth is 9.62% (active). Take `NC(=O)c1cccc(-n2ccc3cc(NC(=O)Nc4ccc(Cl)c(C(F)(F)F)c4)ccc32)n1`: the growth was 62.5%.

For the molecule `O=C(Nc1cc([N+](=O)[O-])c2[nH]c(=O)c3ccccc3c2c1)C(F)(F)F`, the growth was 72.8%. To `CN(C)CCOc1ccc(-c2nc3sccn3c2-c2ccnc(S(C)(=O)=O)n2)cc1` belongs 91%; to `CC(=O)Nc1ccc(CC[C@H]2CCC/C=C/[C@@H]3C[C@H](O)C[C@H]3[C@H](O)/C=C/C(=O)O2)cc1`, -4.29% (active); to `S=C(NCc1ccccc1)NCc1ccccc1`, 95.9%. Consider `COc1cc(/C=C2\CCCC3C2=Nc2ccccc2NC3c2cc(OC)c(OC)c(OC)c2)cc(OC)c1OC` (stereo not given), for which the growth was 4.32% (active). As for `CCN(CC)CCCC(C)Nc1c2ccc(Cl)cc2nc2ccc(OC)cc12` (stereo not given), the figure is 39.4%.

On to `Cc1ccc(NC(=S)NNC(=S)Nc2ccc(C)cc2)cc1`, for which the growth is 43.9%. Consider `O=C1CC(=O)N(C(=O)c2nn(-c3ccc(Cl)cc3)cc2O)N1`, for which the growth is 5.93% (active).

As for `Cc1cccc(N=Cc2ccccc2O)c1C`, the growth was 101%. To `COc1ccc(-c2n[nH]nc2-c2cc(OC)c(OC)c(OC)c2)cc1` belongs 9.31% (active); to `OC(CCN1CCCC1)(c1ccccc1)C1CCCCC1` (stereo not given), 98.2%. With `CNS(=O)(=O)Oc1ccc(-c2ccc3occc3c2)cc1`, the growth was 87.7%. As to `Cc1nc2n(c(=O)c1CCN1CCC(c3noc4cc(F)ccc34)CC1)CCC[C@@H]2O`, the growth was -3.98% (active).

Take `COc1ccc(C(=O)COc2cccc(/C=C3\Cc4ccccc4C3=O)c2)cc1`: the growth is 80.8%. To `CC(C)=CCC/C(C)=C/CC/C(C)=C/CC/C=C(\C)CC/C=C(\C)CCC(=O)Nc1ccn(C2OC(CO)C(O)C2(F)F)c(=O)n1` (stereo not given) belongs -6.58% (active); to `CCN(CC)CCOc1cccc2c1C(=O)c1cccc(OCCN(CC)CC)c1C2=O`, 22.3%. As for `CCn1cc(C(=O)O)c(=O)c2cc(F)c(N3CCNCC3)cc21`, the figure is 102%; as for `COc1ccc(Cl)cc1Nc1nc(C(F)(F)F)ccc1C(=O)N/N=C/c1ccc(Cl)cc1`, 1.78% (active); as for `c1ccc(/C(=N\Nc2ccc3ccccc3n2)c2ccccn2)cc1`, -39% (active). As to `CC1C(=NC(=O)c2cnccn2)C(C)C(c2ccc(Cl)cc2)NC1c1ccncc1` (stereo not given), the growth is 79.5%. Consider `Nc1nccc(OCCO)n1`, for which the growth was 113%. For the molecule `COc1cc2cc(Oc3ccc(NC(=O)c4cc(C(F)(F)F)cc(C(F)(F)F)c4)cc3)c(C)nc2cc1OC`, the growth is 33.7%. Consider `N#Cc1c(-c2ccc(Cl)cc2)n(O)c2ccccc12`, for which the growth is 16.2%. As for `O=[N+]([O-])c1ccc2ncccc2c1Cl`, the figure is 12.3%; as for `CC(=O)C1N=NCC1c1ccccc1` (stereo not given), 104%; as for `CC(C)(C)OC(=O)CC(S(=O)(=O)c1ccccc1)S(=O)(=O)c1ccccc1`, 46.9%.
